In PubChem BioAssay AID1053197 (The Scripps Research Institute Molecular Screening Center, 2014) one finds inhibition data, which are given here for 54 compounds.

As a reminder, the inhibition is the drop in the measured response relative to a control, in per cent.

Screen size: about 370,000 compounds; about 2,600 (0.7%) were called active. The sample as a whole holds a higher share of actives than the screen did. Values without a mark were called inactive.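 How the source made its calls: active means inhibition above a cutoff: mean of compounds within the control limits plus 3 SD of those (cut at about 17% in these data); inactive means the rest.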

In the assay the target is Sialate O-acetylesterase (Homo sapiens) (UniProt Q9HAT2). The experiment in a line: human SIAE inhibitors, primary screen, biochemical, fluorescence polarization, FP-Rh probe, 1536-well HTS (AID 1053197).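 Further: 0% = plate median of compound wells and 100% = probe without SIAE protein.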 The conditions noted are these: SIAE FP-Rh probe binding, at 9.66 µM, stronger effect = higher value. (Fluorescence polarisation rises when a labelled molecule tumbles more slowly, as on binding a larger partner.)
Chain of Sialate O-acetylesterase (Homo sapiens) (Q9HAT2 whole entry, looked up): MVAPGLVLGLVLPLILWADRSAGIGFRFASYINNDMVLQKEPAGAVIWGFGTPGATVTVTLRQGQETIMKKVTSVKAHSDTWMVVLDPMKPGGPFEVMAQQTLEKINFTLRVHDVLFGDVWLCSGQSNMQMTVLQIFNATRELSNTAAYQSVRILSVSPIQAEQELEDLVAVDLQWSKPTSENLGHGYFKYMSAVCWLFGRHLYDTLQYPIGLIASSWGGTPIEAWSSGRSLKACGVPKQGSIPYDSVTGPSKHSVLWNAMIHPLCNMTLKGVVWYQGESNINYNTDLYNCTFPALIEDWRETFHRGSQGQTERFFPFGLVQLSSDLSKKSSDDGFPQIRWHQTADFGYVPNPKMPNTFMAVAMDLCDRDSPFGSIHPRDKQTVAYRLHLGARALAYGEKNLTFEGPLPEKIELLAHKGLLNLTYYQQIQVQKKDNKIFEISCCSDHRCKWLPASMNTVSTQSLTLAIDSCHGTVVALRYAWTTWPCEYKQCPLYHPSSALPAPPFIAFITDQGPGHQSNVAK
For `CCOC(=O)C1CSCCS(=O)(=O)N1Cc1ccc(Cl)cc1` (centres undefined), the inhibition was -6.12%.
For `COCC1CCN(C(=O)c2ccc3oc(Cc4ccccc4)nc3c2)C1` (centres undefined) the value was -5.51%; for `CCCCC(=O)NC(c1ccc(OC)c(OC)c1)c1ccc2cccnc2c1O` (centres undefined), 15.1%.
In the case of `C=C1C(C(C)C)N(C)C2=NC(c3ccccc3)CC(=O)N12` (centres undefined), the inhibition is 6.93%.
On to `COc1ccc(Cc2nc3ccc(C(=O)N4CCC(N(C)C)C4)cc3o2)cc1` (centres undefined), for which the inhibition is 18.5% (active).
For `COCCN(C(=O)c1ccco1)c1nnc(-c2ccc(OC)cc2)s1`, the inhibition was -0.46%.
Regarding `COc1cc(C(=S)NC2CCCCC2)ccc1O`, the inhibition is 2.61%.
Regarding `Cc1ccc(C(=O)N/C(=C/c2ccc(-c3cccc([N+](=O)[O-])c3)o2)C(=O)NCCCN(C)C)cc1`, the inhibition is 21.2% (active).
For `Cc1cccc(NC(=O)C[C@H]2CC[C@H]3[C@@H](COc4ccc(NC(=O)Nc5ccccc5)cc4C(=O)N3C)O2)c1` the value was -1.56%.
Consider `Cc1cccc(N2C(=O)SC(SC(=Nc3ccccc3)Nc3ccccc3)C2=O)c1` (centres undefined), for which the inhibition was 18.1% (active).
Take `COc1ccc(N)c(C)c1`: the inhibition was 15.1%.
Consider `CN(CCO)c1cccc2c1S(=O)(=O)N(Cc1cn(Cc3ccc(C(F)(F)F)cc3)nn1)Cc1ccccc1O2`, for which the inhibition is -1.94%.
The value for `Cc1ccnc(NS(=O)(=O)c2ccc(NC(=O)c3ccc(S(=O)(=O)N(C)C)cc3)cc2)n1` was -1.59%; that for `CC(=O)Nc1cnc(-c2ccc(O)cc2C)cn1` was 1.05%.
For the compound `O=C(NC1CCC1)c1ccc(C#Cc2cccc(F)c2)c[n+]1[O-]`, the inhibition was -0.65%.
Consider `COc1cccc(C(=O)Nc2cc3c(cc2Br)OCCCO3)c1`, for which the inhibition was 5.12%.
For `CC(=O)Nc1ccc(OC[C@@H](O)CN2CCC(C(O)(c3ccccc3)c3ccccc3)CC2)cc1` the value was -6.43%.
The value for `CNCC(O)c1ccc(O)c(O)c1` (centres undefined) was 4.81%; that for `CNC(=S)NNC(=O)c1ccc(N(C)C)cc1` was 10.3%; that for `CCn1c(SCC(C)=O)nc2sc3c(c2c1=O)CCCC3` was 0.4%.
As to `COCCOC(=O)c1sc(=S)n(CCOC)c1N`, the inhibition was 35.8% (active).
The value for `O=C(NCc1cccs1)C1CCCN(S(=O)(=O)c2ccc([N+](=O)[O-])cc2)C1` (centres undefined) was 3.31%; that for `COc1ccc(C(=O)O)cc1S(=O)(=O)NC1CCN(Cc2ccccc2)CC1` was 0.4%.
The value for `CC(C)=CCc1ccc(O)c(=O)cc1C(C)C` was 6.87%; that for `O=S1(=O)c2ccc(Br)cc2OC[C@@H](Cc2ccccc2)N1Cc1cn(Cc2ccco2)nn1` was -0.13%.
For the compound `CC(=O)NC(c1cccs1)c1cc(Br)c2cccnc2c1O` (centres undefined), the inhibition was 20.8% (active).
For `Cc1ccc(S(=O)(=O)N2CCOCC2)cc1C(=O)Nc1ccccc1N1CCCC1` the value was 12.1%.
The value for `O=[N+]([O-])c1ccccc1NCc1ccc(Cl)cc1` was 0.44%; that for `Nn1c(SCC(=O)Nc2ccc(S(N)(=O)=O)cc2)nnc1-c1n[nH]c2c1CCC2` was -5.56%; that for `Nc1ncnc2c1ncn2[C@@H]1O[C@H](C(=O)N[C@@H](CCc2ccccc2)C(=O)NCC(=O)N2CCOCC2)[C@@H](O)[C@H]1O` was 2.34%.
As to `O=C(OCC#CCSc1nnc(-c2ccco2)o1)c1ccc(F)cc1`, the inhibition is -3.86%.
The value for `Oc1cc2c(cc1O)CN(C(=S)NCCc1ccc(Cl)cc1)CCC2` was 2.67%; that for `COc1ccc(-c2cc(C(=O)NC(Cc3c[nH]c4ccccc34)C(=O)O)c(C)o2)cc1OC` (centres undefined) was 17.2% (active).
For `CCn1c(=S)[nH]c2cc(S(=O)(=O)N3CCOCC3)ccc21` the value was -1%.
The value for `C/C(=N\NC(N)=S)c1cccnc1` was 1.42%; that for `Oc1ccc(N=Cc2sc3ccccc3c2Cl)cc1` was 22.5% (active); that for `COC(=O)/C(=C1\Oc2ccc(C(C)(C)C)cc2S1)C(F)(F)F` was 0.75%.
In the case of `C=CCN(Cc1ccc2c(c1)OCO2)C(C#CC1CC1)C(C)(C)C` (centres undefined), the inhibition was 4.36%.
Turning to `COc1ccc2nc(Nc3nc4cc5c(cc4s3)OCCO5)sc2c1`, the inhibition is 21.1% (active).
For `N#CCC[C@H]1CC[C@]2(CCCN(Cc3ccc(Cl)cc3)C2)O1` the value was 1.15%; for `CCOC(=O)C1=C(O)/C(=C/c2ccc(OCC(=O)Nc3ccc(C)cc3)cc2)N=C1C`, -21.7%.
For the compound `CCc1ccc(N(CC)c2ncnc3nc[nH]c23)cc1`, the inhibition is -3.78%.
The value for `Cc1ccc(/C=N/NC(=O)c2cc3ccccc3cc2O)o1` was 21.5% (active).
Consider `O=C1CCC2(CCC(c3ccc(Cl)cc3)CC2)N1CCO` (centres undefined), for which the inhibition is 6.92%.
As for `Clc1ccc(-n2c(COc3ccccc3)nnc2SCc2nc3ccccc3[nH]2)cc1`, the inhibition was -2.83%.
On to `O=C1C(=O)N(Cc2ccc(-c3ccsc3)cc2)c2ccc(OC(F)(F)F)cc21`, for which the inhibition was 4.4%.
On to `Cc1cccc(C2C3=C(CCCC3=O)N=C3c4ccccc4C(=O)C32)c1` (centres undefined), for which the inhibition is 6.75%.
`c1ccc(CNCc2ccc(CNCc3ccccc3)cc2)cc1`: the inhibition was -0.12%.
For `CC(C)(C)c1ccc(C(=O)Nc2cc(Cl)c(Br)cc2C(=O)O)cc1` the value was -77.3%; for `C/C=C/c1ccc(OCC(=O)OCC(=O)Nc2c(C)nn(-c3ccccc3)c2C)c(OC)c1`, 18.3% (active).
Take `O=S(=O)(c1ccc(Br)cc1)N1CCC(c2nc3ccccc3[nH]2)CC1`: the inhibition was -5.23%.
For `COc1cc(C(=O)Nn2c(O)c(C3=c4ccccc4=NC3=O)sc2=S)ccc1O` the value was 40.2% (active); for `CN(C)S(=O)(=O)c1cccc(C(=O)N/N=C\c2ccco2)c1`, 1.17%.
For `CN(Cc1ccc(CNC[C@H]2O[C@@H](n3cnc4c(N)ncnc43)[C@H](O)[C@@H]2O)o1)S(C)(=O)=O` the value was -0.06%.
